From ChEMBL document CHEMBL1157539, “Thousands of chemical starting points for antimalarial lead identification” (Nature, 2010)

Experiments:
Assay type in all cases: functional
[1] = system: Plasmodium falciparum; experiment: GSK_TCMDC: Inhibition of Plasmodium falciparum 3D7 in whole red blood cells, using parasite LDH activity as an index of growth. Test compounds present at 2uM
[2] = system: Plasmodium falciparum; experiment: GSK_TCMDC: Inhibition of Plasmodium falciparum Dd2 in whole red blood cells, using parasite LDH activity as an index of growth. Test compounds present at 2uM
[3] = system: HepG2; experiment: GSK_TCMDC: Percent inhibition of human HepG2 cell line. Test compounds present at 10uM.

Question: How did the Inhibition [1] turn out when `Cc1nccc2c(NC(=O)N[C@@H]3CCN(c4ncc(C(F)(F)F)cc4Br)C3)cccc12.Cl` was run?
Answer: The Inhibition was 96%.

Question: And the Inhibition [2]?
Answer: Its Inhibition is 27%.

Question: And the Inhibition [3]?
Answer: Its Inhibition is 21%.

Question: For `O=C(NCC1CCC(C(=O)NCCN2CCCCC2)CC1)c1ccc(O)c(-c2ccc(Cl)c(Cl)c2)c1` (centres undefined), which Inhibition [1] is on record?
Answer: The Inhibition was 91%.

Question: What about the Inhibition [2] of the same compound?
Answer: The Inhibition was 22%.

Question: What about the Inhibition [3] of the same compound?
Answer: Its Inhibition is 0%.

Question: With `COc1ccccc1Nc1nc(NC2CCN(C)CC2)cc(-c2cccc(C(F)(F)F)c2)n1.O=C(O)C(F)(F)F` as the compound, how does the Inhibition [1] read?
Answer: The Inhibition was 95%.

Question: What about the Inhibition [2] of the same compound?
Answer: The Inhibition was 71%.

Question: What about the Inhibition [3] of the same compound?
Answer: The Inhibition was 100%.

Question: What does the source list for `CC[C@H](NC(=O)c1c(N)c(-c2sccc2Cl)nc2ccccc12)c1ccccc1`?
Answer: Inhibition [1]: 99%; Inhibition [2]: 92%; Inhibition [3]: 0%

Question: For `Oc1ccc2[nH]c(-c3cccc(F)c3)nc2c1CN1CCCC1`, which Inhibition [1] is on record?
Answer: The Inhibition was 100%.

Question: And the Inhibition [2]?
Answer: Its Inhibition is 47%.

Question: What about the Inhibition [3] of the same compound?
Answer: Its Inhibition is 0%.

Question: How did the Inhibition [1] turn out when `Cl.O=C(CCCCCCc1ccccc1)Nc1ccc2nc3c(c(NCc4ccccc4)c2c1)CCCC3` was run?
Answer: The Inhibition was 100%.

Question: What about the Inhibition [2] of the same compound?
Answer: Its Inhibition is 98%.

Question: What about the Inhibition [3] of the same compound?
Answer: The Inhibition was 19%.

Question: What does the source list for `Clc1ccc(Cn2nc(Br)nc2Br)c(Cl)c1`?
Answer: Inhibition [1]: 96%; Inhibition [2]: 96%; Inhibition [3]: 4%

Question: `CCN1CCN(c2cc(C)c3cc(NC(=O)c4ccc(N(CC)CC)cc4)ccc3n2)CC1` was tested. Which Inhibition [1] did it give?
Answer: Its Inhibition is 95%.

Question: And the Inhibition [2]?
Answer: The Inhibition was 41%.

Question: And the Inhibition [3]?
Answer: The Inhibition was 38%.

Question: `Cc1cc(NC(=O)NCCN2CCC(NC(=O)c3ccc(C(F)(F)F)cc3)CC2)c2ccccc2n1.O=C(O)C(F)(F)F` was tested. Which Inhibition [1] did it give?
Answer: The Inhibition was 98%.

Question: And the Inhibition [2]?
Answer: The Inhibition was 75%.

Question: What about the Inhibition [3] of the same compound?
Answer: Its Inhibition is 3%.

Question: Which results are given for `COc1csc2cc(Br)ccc12`?
Answer: Inhibition [1]: 100%; Inhibition [2]: 0%; Inhibition [3]: 6%

Question: How did the Inhibition [1] turn out when `O=C(/C=C/c1ccc(Cl)c(Cl)c1)NCCCCCN1CCC(NC(=S)Nc2ccc(F)cc2F)CC1` was run?
Answer: Its Inhibition is 100%.

Question: And the Inhibition [2]?
Answer: Its Inhibition is 18%.

Question: And the Inhibition [3]?
Answer: The Inhibition was 20%.

Question: What does the source list for `Cc1[nH]c2ccc(O)cc2c1C1CCN(CCCCCNC(=O)/C=C/c2ccc(Cl)c(Cl)c2)CC1`?
Answer: Inhibition [1]: 100%; Inhibition [2]: 1%; Inhibition [3]: 33%

Question: Which results are given for `CCN1CCC(N(Cc2ccc(-c3ccc(C(F)(F)F)cc3)cc2)C(=O)Cn2c(CCc3cccc(F)c3F)nc(=O)c3ccccc32)CC1.O=C(O)C(O)C(O)C(=O)O`?
Answer: Inhibition [1]: 95%; Inhibition [2]: 95%; Inhibition [3]: 99%

Question: What does the source list for `CC(C)CCN1CCC(Oc2ccc(NC(=O)c3cccs3)cc2Cl)CC1.O=C(O)C(F)(F)F`?
Answer: Inhibition [1]: 97%; Inhibition [2]: 96%; Inhibition [3]: 31%

Question: Which results are given for `Cc1ccc(C(C)C)c(Oc2cnc(NC(CO)c3ccccc3)nc2N)c1` (centres undefined)?
Answer: Inhibition [1]: 95%; Inhibition [2]: 0%; Inhibition [3]: 27%

Question: Which results are given for `CCNC(=O)Nc1ccc(-c2cnc(N)c(-c3nc4ccc(OC)cc4[nH]3)c2)cc1`?
Answer: Inhibition [1]: 100%; Inhibition [2]: 43%; Inhibition [3]: 51%

Question: With `CC(C)Cn1c(Sc2ccc(C#N)c([N+](=O)[O-])c2)nnc1-c1cccs1` as the compound, how does the Inhibition [1] read?
Answer: The Inhibition was 90%.

Question: And the Inhibition [2]?
Answer: Its Inhibition is 32%.

Question: What about the Inhibition [3] of the same compound?
Answer: Its Inhibition is 9%.

Question: What does the source list for `COc1cc(Cc2cnc(N)nc2N)cc(OC)c1OCCCCC(=O)O.Cl`?
Answer: Inhibition [1]: 88%; Inhibition [2]: 0%; Inhibition [3]: 0%

Question: Which results are given for `Nc1cnc(C#Cc2cc3ncnc(N(CCN4CCOCC4)c4ccc(OCc5cccc(F)c5)c(Cl)c4)c3s2)cn1`?
Answer: Inhibition [1]: 87%; Inhibition [2]: 57%; Inhibition [3]: 0%

Question: Which results are given for `CCCCN1CCCC[C@H]1[C@@H](O)c1ccnc2ccc(OCC)cc12`?
Answer: Inhibition [1]: 100%; Inhibition [2]: 88%; Inhibition [3]: 6%

Question: Which Inhibition [1] does the source give for `COc1cccc2sc(N3CCN(C(=O)c4ccc([N+](=O)[O-])o4)CC3)nc12` here?
Answer: Its Inhibition is 95%.

Question: What about the Inhibition [2] of the same compound?
Answer: The Inhibition was 67%.

Question: What about the Inhibition [3] of the same compound?
Answer: The Inhibition was 0%.

Question: `CC(=O)N(C)C1CCN(Cc2cccc(-c3ccc(-c4nc5cc(F)ccc5[nH]4)cc3)c2)C1.O=C(O)C(F)(F)F` (centres undefined) was tested. Which Inhibition [1] did it give?
Answer: Its Inhibition is 92%.

Question: And the Inhibition [2]?
Answer: The Inhibition was 19%.

Question: What about the Inhibition [3] of the same compound?
Answer: The Inhibition was 24%.

Question: With `CO/C(=C\C=C\c1cc2cc(Cl)c(Cl)cc2[nH]1)C(=O)NCCCN1CCN(c2ccc(OC)cc2)CC1` as the compound, how does the Inhibition [1] read?
Answer: Its Inhibition is 99%.

Question: What about the Inhibition [2] of the same compound?
Answer: Its Inhibition is 44%.

Question: And the Inhibition [3]?
Answer: Its Inhibition is 40%.

Question: With `COc1ccccc1CCNc1nc(C)cc(N[C@@H](Cc2ccccc2)C(=O)NCCc2ccccc2)n1.O=C(O)C(F)(F)F` as the compound, how does the Inhibition [1] read?
Answer: Its Inhibition is 100%.

Question: And the Inhibition [2]?
Answer: The Inhibition was 89%.

Question: What about the Inhibition [3] of the same compound?
Answer: The Inhibition was 16%.

Question: With `CN(C)CCN(C)Cc1cccc(-c2ccc3c(Nc4cc(O)c(Cl)cc4F)ccnc3c2)c1` as the compound, how does the Inhibition [1] read?
Answer: Its Inhibition is 100%.

Question: What about the Inhibition [2] of the same compound?
Answer: Its Inhibition is 70%.

Question: What about the Inhibition [3] of the same compound?
Answer: The Inhibition was 14%.

Question: For `COc1ccc(-c2cccc(NC(=O)c3cccc(C#N)c3)c2)cc1CN1CCCN(C)CC1.O=C(O)C(F)(F)F`, which Inhibition [1] is on record?
Answer: The Inhibition was 100%.

Question: And the Inhibition [2]?
Answer: Its Inhibition is 99%.

Question: And the Inhibition [3]?
Answer: Its Inhibition is 22%.

Question: With `COc1ccc(-c2nnc(Sc3ccc(C#N)c([N+](=O)[O-])c3)n2CCC(C)C)cc1` as the compound, how does the Inhibition [1] read?
Answer: The Inhibition was 89%.

Question: And the Inhibition [2]?
Answer: The Inhibition was 53%.

Question: What about the Inhibition [3] of the same compound?
Answer: The Inhibition was 15%.

Question: Which results are given for `Cc1noc(-c2ccc(O)cc2O)c1-c1ccc2c(c1)OCCCO2`?
Answer: Inhibition [1]: 100%; Inhibition [2]: 99%; Inhibition [3]: 8%
